A number with no mark means an inactive call. The source made the active and inactive calls. The call rests on the fitted dose curve; in most records, active means well fitted curve in the direction sought with a large enough effect in the repeat runs; inconclusive means weak or mixed curves; inactive means flat fitted curve, though single readings scatter.
On the % scale 0 is the no-effect control and ±100 the full control effect.

This experiment can be described thus: qHTS assay to test for compound auto fluorescence at 535 nm (green) in HEK293 cell free culture (AID 720682). As to conditions: cell-free medium, green autofluorescence 485/535 nm, hits give high values; series mostly up to 91.3 µM. The source says:
U.S. Tox21 Program National Center for Advancing Translational Sciences [NCATS] NIH Chemical Genomics Center [NCGC] U.S. Environmental Protection Agency [EPA] National Institutes of Environmental Health Sciences [NIEHS] National Toxicology Program [NTP] U.S. Food and Drug Administration [FDA] Tox21 Assay Overview: Compound auto fluorescence often interferes with screening of the compound library against various biological targets and signaling pathways. Some of these compounds may have fluorophoric properties. Such properties may interfere with the assay outputs resulting in false positives and/or negatives. To decrease such complications and ensure the compound activities are relevant in terms of biological response, the Tox21 10K compound library was screened for auto fluorescence. From the fluorophores used as reporter signals in our screening assays, the auto fluorescence equivalencies of compounds against three fluorophores have been evaluated: Triamterene, Fluorescein and Rose Bengal sodium for blue, green and red fluorescence, respectively. The fluorescence intensities were measured using Excitation/Emission wavelengths at 405/460nm, 485/535nm and 540/590nm for blue, green and red labels, respectively. This assay includes the green fluorescence data.
Tox21 Assay Protocol Summary: 5 uL of culture medium (DMEM containing 10% FBS) per well was dispensed into black wall/clear bottom 1536-well plates using a Multidrop Combi Dispenser (ThermoFisher Scientific, Waltham, MA). After 23 nL compound or DMSO vehicle was transferred into assay plate by a pintool work station (Kalypsys, San Diego, CA), fluorescence intensities in the assay plates were measured by an Envision (PerkinElmer, Shelton, CT) plate reader using three labels for measuring blue, green and red fluorescence at […] 460, 535 and 590nm respectively.
A general note: Quantitative high-throughput screening tests each substance at several concentrations.
For the molecule `CC(C)(O)c1ccc(CNC(=O)c2cccnc2Oc2ccc(F)cc2)cc1`, the result was inactive.
`C=C1C(=C/C=C2\CCC[C@]3(C)[C@@H]([C@H](C)/C=C/[C@@H](O)C4CC4)CC[C@@H]23)C[C@@H](O)C[C@@H]1O`: the molecule was called inactive.
As to `O=C1[C@H]2CCCC[C@H]2C(=O)N1CCCCN1CCN(c2nsc3ccccc23)CC1`, the call was inactive.
As for `CC1=CC=C(C(C)C)CC1`, the call was inactive.
Take `C=CC1CC2C=CC1C2` (stereo not given): the result was inactive.
As to `CCCCCCCCCc1ccc(OCCOCCO)cc1`, the molecule was called inactive.
As to `OCc1cc(C(O)CNCCCCCCOCCCCc2ccccc2)ccc1O` (stereo not given), the call was inactive.
For `CCCCC1=NC2(CCCC2)C(=O)N1Cc1ccc(-c2ccccc2-c2nn[nH]n2)cc1`, the molecule was classed as inactive.
Same read-out and setting: under `CCOC(=O)C(F)(F)F` stands “inactive”; under `COC(C)OC`, “inactive”.
With `CCCCNc1ccc(C(=O)OCCOCCOCCOCCOCCOCCOCCOCCOCCOC)cc1`, the activity change is -0.0595% [at 18.6 µM].
Regarding `N=c1ccn2c(n1)O[C@H]1[C@H](O)[C@@H](CO)O[C@H]12`, the molecule was called inactive.
Same read-out and setting: under `CC1=CCCC(C)(C)C12CCC(C)O2` (stereo not given) stands “inactive”; under `CCCCCCCCCCO[C@@H]1O[C@H](CO)[C@@H](O)[C@H](O)[C@H]1O`, “inactive”.
Still for that read-out and setting: the entry for `OC(C#CCN1CCCC1)(c1ccccc1)c1ccccc1` is “inactive”; for `C[N+]1(CC2COC(c3ccccc3)(C3CCCCC3)O2)CCCCC1` (stereo not given) it is “inactive”; for `CCCCC(CC)COC(=O)CCCCCCCCC(=O)OCC(CC)CCCC` (stereo not given) it is “inactive”.
Same read-out and setting: the entry for `CN1C[C@H]2c3ccccc3Oc3ccc(Cl)cc3[C@@H]2C1` is “inactive”; for `ClCCOCCOCCCl` it is “inactive”; for `CCCCCCc1ccc(-c2ccc(C#N)cc2)cc1` it is “inactive”.
Consider `C#CCN(C)CCCOc1ccc(Cl)cc1Cl`, for which the molecule was classed as inactive.
Consider `O=C(NCCO[N+](=O)[O-])c1cccnc1`, for which the call was inactive.
Take `CCCn1cnc2c1c(=O)n(CCCCC(C)=O)c(=O)n2C`: the result was inactive.
As to `COc1cc2c(cc1OC)C(C(C(=O)N(CCc1ccc(OC)c(OC)c1OC)CCc1ccc(OC)c(OC)c1OC)c1ccccc1)=NCC2` (stereo not given), the call was inactive.
For the molecule `CCCCCCCN`, the molecule was classed as inactive.
As for `C=C(C)C(=O)OCCO`, the result was inactive.
Same read-out and setting: the entry for `O=CC1CC=CCC1` (stereo not given) is “inactive”; for `O=C(CS)Nc1ccccc1` it is “inactive”.
Take `CCO[Si](CCCCl)(OCC)OCC`: the molecule was called inactive.
For the molecule `NCc1ccccc1Sc1ccccc1CO`, the result was inactive.
As to `Cc1oc(-c2ccccc2)nc1CCOc1cccc2c1ccn2CCC(=O)O`, the call was inactive.
On to `C=C1[C@H]2CC[C@@H]3[C@H]2C(C)(C)CCC[C@]13C`, for which the call was inactive.
As to `CC(C)(CO)[N+](=O)[O-]`, the call was inactive.
For `Cn1c(=O)cc(Oc2ccc(F)cc2F)c2cnc(NCC(C)(C)O)nc21`, the result was inactive.
Still for that read-out and setting: the entry for `CCCCCCCCO[C@@H]1O[C@H](CO)[C@@H](O)[C@H](O)[C@H]1O` is “inactive”; for `c1ccc(-c2ccccn2)nc1` it is “inactive”.
Turning to `O=C(O)c1nc(Cl)c(Cl)c(Cl)c1Cl`, the molecule was called inactive.
With `C=CC(=O)OCCOc1ccccc1`, the result was inactive.
Regarding `NCC(=O)CCC(=O)O`, the result was inactive.
On the same count and under the same terms, under `CCC(C)(C)CC` stands “inactive”.

Values taken from PubChem BioAssay (Tox21).
